Screening data from PubChem.
HEK cytotox – kills HEK 293 cells; Potency, µM (titrated, usually from 115 µM), for the others: at the highest dose activity change, negative = cytotoxicity, most hits filed as inhibitors; HEK 293 viability, ATP luminescence (CellTiter-Glo), 48-72 h; 94,000 compounds, 6.6% hits; further: nearly all actives have a fitted effect of over 60% in size
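ATP-coupled CellTiter-Glo luminescence served as viability read-out, recorded 10 min after reagent addition at room temperature. HEK 293 cells, 250 cells/well, had been incubated with pintool-transferred compound for 48 or 72 hr at 37 degree Celsius.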
NIH3T3 tox – kills NIH 3T3 cells | NIH 3T3 viability, CellTiter-Glo ATP luminescence, 48-72 h | Potency, µM (titrated, usually from 96.7 µM), for inactives: at the highest dose activity change, negative = cytotoxicity, usual class: inhibitors | 94,000 compounds, 4.3% hits | AID 1345082; further: nearly all actives have a fitted effect of over 55% in size
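ATP-dependent luminescence (CellTiter-Glo) served as the viability signal for NIH 3T3 cells treated with compound for 48 or 72 hr at 37 °C.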
Luciferase inh – blocks purified firefly luciferase enzyme activity; AID 1347043; P08659; purified P. pyralis luciferase, luminescence, biochemical; 76,000 compounds, 2.5% hits; Potency, µM (series often up to 115 µM), most hits filed as inhibitors; further: nearly all actives have a fitted effect of over 65% in size
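Cell-free enzyme assay, 10nM P. pyralis luciferase, luciferin and ATP each at 10uM. Inhibition profiled over a 6-point titration, read as luminescence.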
NPR1 antag – blocks ANP-stimulated signaling of human Npr1 receptor; HEK293 hNpr1 GloSensor cGMP, ANP-stimulated luminescence; Potency, µM (titrated, usually from 46.3 µM), without a hit: at the highest dose activity change, negative = inhibition, most hits filed as inhibitors; 76,000 compounds, 1.6% hits; calls by dose curve; further: nearly all actives have a fitted effect of over 60% in size
Target sequence (P16066 whole entry, looked up): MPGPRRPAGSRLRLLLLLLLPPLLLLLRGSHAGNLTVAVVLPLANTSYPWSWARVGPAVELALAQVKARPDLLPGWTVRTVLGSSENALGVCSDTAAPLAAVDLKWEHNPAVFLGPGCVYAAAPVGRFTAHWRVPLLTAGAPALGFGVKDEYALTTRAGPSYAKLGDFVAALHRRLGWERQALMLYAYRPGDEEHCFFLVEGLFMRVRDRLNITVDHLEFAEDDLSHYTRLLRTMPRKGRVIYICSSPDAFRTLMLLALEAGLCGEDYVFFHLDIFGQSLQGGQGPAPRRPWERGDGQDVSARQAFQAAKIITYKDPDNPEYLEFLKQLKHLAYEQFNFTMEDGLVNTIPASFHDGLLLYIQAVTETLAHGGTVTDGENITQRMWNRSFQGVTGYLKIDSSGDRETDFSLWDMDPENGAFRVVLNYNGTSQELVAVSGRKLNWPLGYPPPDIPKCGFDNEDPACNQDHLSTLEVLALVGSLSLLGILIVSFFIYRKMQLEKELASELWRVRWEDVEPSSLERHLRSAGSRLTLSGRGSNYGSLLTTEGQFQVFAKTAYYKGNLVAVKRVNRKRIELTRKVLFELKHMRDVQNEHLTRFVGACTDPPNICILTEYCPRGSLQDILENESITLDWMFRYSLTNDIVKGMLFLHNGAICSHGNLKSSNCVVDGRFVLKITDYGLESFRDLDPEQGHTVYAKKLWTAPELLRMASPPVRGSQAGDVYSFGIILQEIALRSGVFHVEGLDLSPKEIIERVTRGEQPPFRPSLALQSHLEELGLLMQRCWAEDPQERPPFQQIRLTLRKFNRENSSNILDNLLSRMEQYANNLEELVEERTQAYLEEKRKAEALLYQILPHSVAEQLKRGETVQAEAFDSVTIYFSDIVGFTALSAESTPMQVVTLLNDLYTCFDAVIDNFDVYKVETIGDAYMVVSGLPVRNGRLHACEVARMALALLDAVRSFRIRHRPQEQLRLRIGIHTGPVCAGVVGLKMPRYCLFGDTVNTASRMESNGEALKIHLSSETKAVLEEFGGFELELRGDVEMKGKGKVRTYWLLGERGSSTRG
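Compound pre-incubated 30 min at room temperature on GloSensor-loaded HEK293 cells stably carrying hNpr1 and the pGS-40F cGMP biosensor. Stimulation uses hNppA at 0.1 nM final; luminescence is taken at baseline and 20 min post-agonist.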
An asterisk follows results filed as active; i = inactive; ? = inconclusive; nt = no result shown; [ ] = dose if it differs, or a comment. Sampled rows, rich in hits. Any-hit rate of the full collection: about 11%. Unless noted, the call rests on the fitted dose curve; in most records, active means well fitted curve in the direction sought with a large enough effect; inconclusive means small, poorly fitted or top-dose-only effect, or another doubt; inactive means no such curve, though single readings can be large; an effect the other way counts as inactive or inconclusive. On the % scale 0 is the no-effect control and ±100 the full control effect; potency means the concentration at half of the fitted maximal effect.

SMILES	HEK cytotox	NIH3T3 tox	Luciferase inh	NPR1 antag
COc1ccc(-c2cc3c(=O)n(CCNC(=O)c4cc(F)cc(F)c4)ccn3n2)cc1	?	?	2µM*	-19.3%
Cc1nn(C)c2nc(-c3ccccn3)nc(N3CCC(c4ccc(F)cc4)C3)c12 (stereo unspecified)	39.8µM*	-27.2%	i	-7.3%
O=S(=O)(c1ccccc1)N1CC(n2cnnc2-c2ccccc2)C1	-5.9%	-17.5%	nt	nt
COc1cccc(-c2cnc([C@@H]3COCCN3Cc3cnc4ccccc4c3)[nH]2)c1	100µM*	-21.7%[138 µM]	i	-28.1%[70.6 µM]
Cc1cc(F)ccc1NC(=O)c1cc(-c2ccc[nH]2)n[nH]1	?	-17.6%	39.8µM*	1.0%
COc1cc(C)c(-c2nc(CN3CCOC(CCN)C3)c(C)o2)cc1C (stereo unspecified)	44.7µM*	?	i	1.4%
CNC(=O)c1cc(C2CC2)nc2c1c(C1CCCN(C(=O)c3ccccc3Cl)C1)nn2C (stereo unspecified)	-11.4%	-9.4%	nt	nt
O=C(O)CCn1ncc2cc(OC3CCN(C(=O)OCc4ccccc4)CC3)ccc21	-18.6%[172 µM]	?	?	-3.3%[70.6 µM]
COc1ccc(C(=O)N2CCCC(n3cc(-c4nc(C(C)C)no4)nn3)C2)cc1 (stereo unspecified)	-28.8%	-22.5%	i	-0.6%
CN(C)c1ccc(NC(=S)N[C@H]2CO[C@H]3[C@@H]2OC[C@H]3OC(=O)Nc2cccc3ccccc23)cc1	-26.9%	?	31.6µM*	-3.3%
C[S+](=O)([O-])N1CCC(c2nnc3n2C(C(=O)NCCc2ccccc2F)CC3)CC1 (stereo unspecified)	-4.9%	i	nt	nt
CNc1nc(N2CC[C@@H]3C[C@H](N4CCOCC4)CC[C@@]3(COC)C2)ncc1F	-26.7%	i	i	4.6%
COC(=O)[C@@H]1Cc2c([nH]c3ccccc23)[C@H]2C[C@@H](NCc3cccs3)C[C@@H](c3ccccc3F)N21	39.8µM*	?	i	-2.5%
CC(C)(C)c1[nH]nc2c1C(c1ccnc3ccccc13)CC(=O)N2 (stereo unspecified)	-7.9%	31.6µM*	i	-4.9%
CNC(=O)c1cc(C2CC2)nc2c1c(C1CCCN(C(=O)c3ccncc3)C1)nn2C (stereo unspecified)	-1.9%	-13.4%	nt	nt
Cc1ccc2nc(CO[C@H]3CN(C(=O)C4CC4)C[C@H]3F)[nH]c2c1	-7.5%[172 µM]	-16.5%[138 µM]	28.2µM*	-14.5%[70.6 µM]
CCN(CC)c1cc(CCC(=O)NCCOC)ccn1	-4.6%	-10.7%	i	9.6%
Cc1cc(=O)n(CC(=O)Nc2ccc(F)cc2)c(N2CCN(c3ccccc3)CC2)n1	?	?	i	0.2%
COCc1cccc(-c2ccc3ncn(-c4ccc(F)cc4F)c(=O)c3n2)c1	-23.2%[172 µM]	?	i	4.2%[70.6 µM]
COc1ccc(CN2Cc3[nH]cnc3C[C@H]2c2nc(-c3ccccn3)no2)cc1	?	?	35.5µM*	-17.7%[70.6 µM]
COc1ccc(CN2CCn3c(nn(-c4ccc(C(F)(F)F)cc4)c3=O)C2)cc1	-18.9%	-21.8%	nt	nt
O=C(CCC1CCN(Cc2cccc3c2OCO3)CC1)NCc1cccc(C(F)(F)F)c1	?	?	i	-5.2%
Cc1ccc(-n2nc(C)c([C@@H]3C=C[C@@H](NC(=O)c4cccs4)C3)c2C)cc1Cl	?	?	25.1µM*	-23.8%[70.6 µM]
Cc1nnc(-c2cc(-c3cnn(C)c3)ccn2)n1-c1ccccc1	?	89.1µM*	i	2.5%[70.6 µM]
O=C(NCCNC(=O)c1cccc(Cl)c1)c1ccc(-c2cncnc2)cc1	?	-20.4%	nt	nt
SMILES	HEK cytotox	NIH3T3 tox	Luciferase inh	NPR1 antag
O=C(c1cc(COc2ccccc2F)[nH]n1)N1CCOCC1	i	-4.3%	31.6µM*	-1.3%
O=C(Nc1cc(-c2cccnc2)nn1-c1ccccc1)c1ccccc1	?	-25.9%	nt	nt
c1ccc(CN2C[C@H]3CCN(C4CCCC4)C[C@H]32)cc1	-24.8%	?	nt	nt
O=C1c2cnc(-c3cc4ccccc4o3)nc2OCCN1CC1CC1	?	?	?	1.41µM*
COCCNC(=O)c1nc(-c2ccccc2)c2ccccn12	100µM*	?	i	6.9%[70.6 µM]
Cc1ccc(C)c(S(=O)(=O)N2c3ccccc3CC2c2nc(C(C)C)no2)c1 (stereo unspecified)	14.1µM*	?	nt	nt
Cc1ccc(NC(=O)c2cc(-c3ccc[nH]3)n[nH]2)cc1F	?	?	8.91µM*	4.9%
Cc1ncsc1C1N(C2CCN(C(=O)c3ccco3)CC2)C(=O)C12CCCC2 (stereo unspecified)	-22.0%	-15.4%	nt	nt
CCn1ccnc1CN(C)Cc1cn(Cc2ccccc2)nc1-c1ccc2c(c1)OCO2	?	?	i	-9.7%
O=C(C1CCCN1C(=O)c1cccc(-c2ccccn2)c1)N1CCN(c2ncccn2)CC1 (stereo unspecified)	-9.5%	-24.7%	nt	nt
O=C(Cc1cccs1)N1CC(c2noc(C3CCCN3CC3CC3)n2)C1 (stereo unspecified)	-7.5%	-20.4%	i	2.3%
CCn1cc(S(=O)(=O)N2CCC(OCc3noc(C4CCCO4)n3)CC2)cn1 (stereo unspecified)	-1.9%	-17.8%	nt	nt
O=C(NCc1ccc2c(c1)OCO2)C1CCCCN1Cc1ccc(-c2ccsc2)cc1 (stereo unspecified)	22.4µM*	12.6µM*	nt	nt
O=C(c1ccc(F)cc1)N1CCC(C(=O)N2CCC(c3nc4ncccc4[nH]3)C2)CC1 (stereo unspecified)	0.8%	i	nt	nt
CC1=NS(=O)(=O)N(C)C=C1C(=O)OCc1noc(-c2ccccc2Cl)n1	?	?	?	11.2µM*
COC[C@@H]1CN(Cc2cn(C)nc2C)C[C@H]1c1ccncc1	-4.4%	-16.7%	i	-8.2%
Cc1nc(-c2cccc(Cl)c2)n(CC(=O)Nc2ccc3c(c2)OCO3)c(=O)c1CCO	39.8µM*	?	i	-22.4%
COc1ccc(CN2CCC3(CC2)CC(O)CCO3)cc1C (stereo unspecified)	-6.0%	i	i	0.0%
O=C1c2cnc(-c3cccc(CO)c3)nc2OCCN1Cc1ccccc1	?	?	17.8µM*	-13.9%[70.6 µM]
O=C(Cc1c[nH]c2ncc(-c3cccnc3)cc12)N1CCN(c2ccccn2)CC1	?	?	i	-8.3%[70.6 µM]
Cc1ccc(-c2c(C(=O)NCCCc3ccccc3)nc3sccn23)cc1	17.8µM*	28.2µM*	nt	nt
Cc1noc(C)c1C(=O)N1CC(N2C(=O)c3c(c(C)nn3-c3ccccc3)C2C(C)C)C1 (stereo unspecified)	-7.7%	3.0%	nt	nt
CCN1c2cc(C(=O)N3CCN(c4ccccc4F)CC3)ccc2C(=O)N2CCCCC21 (stereo unspecified)	?	-14.9%	i	0.0%
O=C(C1CCCN1C(=O)Nc1ccc(Cl)cc1)N1CCC(N2CCCC2=O)CC1 (stereo unspecified)	i	-10.5%	nt	nt
Cc1cc(C(=O)NC2CC2)c2c(C3CCNCC3)noc2n1	-1.8%	-5.3%	nt	nt
CCc1nc2c(c(-c3ccc(OC)cc3)n1)CN([S+](=O)([O-])c1cccs1)CC2	0.9%	11.2µM*	nt	nt
